This is an account of results in PubChem BioAssay (NCI).

This is part of a sample that, as a whole, favours compounds with a hit. Of some 83,000 tested, about 20% had one in any assay.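 The test compound was applied at a single concentration to cells in 96-well plates for 48 hours, and percent growth was recorded.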 Values without a mark were called inactive. The source made the active and inactive calls. Rule for the calls: active = growth percent below 10; inactive = the rest.

This assay has as its system HL-60(TB) leukemia. Briefly: NCI-60 one-dose screen, 48 h (100 = growth as untreated, 0 = no growth, -100 = all killed). The following applies: 10 µM unless noted.
Take `O=c1oc2ccc(Br)cc2c(=O)n1-c1ccc(Br)cc1F`: the growth is -39.1% (active). In the case of `COc1ccc(NC(=O)c2cc(NCc3cc(O)ccc3O)ccc2O)cc1`, the growth is 43.8%.

As to `COc1ccc(NC(=S)Nc2ccccn2)cc1`, the growth was 84.9%.

As to `COc1ccc(NC2=C(Br)C(=O)C(C)=C(C)C2=O)cc1`, the growth was 11.7%.

Turning to `O=C(N(c1ccccc1)c1ccccc1)n1ccc2nc(Cl)nc(Cl)c21`, the growth is 49.5%. With `Cc1ccc2[nH]c(=S)n(-c3ccc(S(=O)(=O)Nc4ccc(Cl)nn4)cc3)c(=O)c2c1`, the growth was 100%.

As for `CCCCCCNC(=O)Oc1ccc(/C(=C(\C)c2ccccc2)c2ccc(OCCN(CC)CC)cc2)cc1`, the growth was 9.56% (active). As for `CC(C)(C)c1cc(-n2c(-c3ccc(Cl)cc3)nc3cc(C(=O)Nc4ccc(Cl)cc4)ccc32)n[nH]1`, the growth was 51.3%. Next, `CC(=O)Oc1ccc(Nc2c3ccccc3nc3ccccc23)cc1`: -5.02% (active); `Cn1cc(-c2nc(-c3c[nH]c4ncccc34)cs2)c2cc(Cl)ccc21`: 55.8%; `C#C[C@@]1(O)[C@@H](CO)O[C@@H](n2ccc3c(N)ncnc32)[C@@H]1O`: -25.5% (active). For the compound `COCCOCCOCc1n(Cc2ccc3ccccc3c2)c2ccccc2[n+]1Cc1ccc2ccccc2c1`, the growth was -53.5% (active). Turning to `Fc1ccc(-c2nc(Nc3ccc(-c4nc5ccccc5[nH]4)cc3)nc(N3CCOCC3)n2)cc1`, the growth is -81.4% (active). Turning to `COc1ccc(C(=O)c2cc(OC)c(OC)c(OC)c2)cc1OC(=O)CCl`, the growth was -34.4% (active). Take `CCOc1ccccc1NC(=O)c1cc2ccccc2cc1O`: the growth is 48.8%.

With `CCCCNC(=O)Oc1ccc(/C(=C(\C)c2ccccc2)c2ccc(OCCN(CC)CC)cc2)cc1`, the growth is 21.3%. With `Cc1c2cccnc2c(C)c2c1c1cc(CO)ccc1n2C`, the growth was 31%. Consider `O=C(/C=C/c1ccc(Oc2ccc(Br)cc2)cc1)c1ccc(Br)cc1`, for which the growth is 88%.

In the case of `N#CC1=C(N)Oc2c(ccc3ccccc23)C1c1cc(=O)oc2ccc(Cl)cc12` (stereo not given), the growth is -10.1% (active). Regarding `Nc1c(C(=O)c2ccc(Cl)cc2)sc(Nc2ccccc2)c1-c1nc2ccccc2s1`, the growth is 69.6%. For the compound `O=C1C=CC(=O)N1CCCCCCCCCCN1C(=O)C=CC1=O`, the growth was 12.2%.

On to `CCOC(=O)/C(=C(/C)NCC(C)C)c1cc(O)c(O)c2c(C)cc(=O)[nH]c12`, for which the growth was -6.69% (active).

As for `Cc1cccc2cc(/C=C/C(=O)/C=C/c3ccc(Cl)cc3)c(=O)[nH]c12`, the growth was 44.2%. Next, `COc1ccc(Cn2cnc3cc(C(=O)Nc4cccc5ccccc45)ccc32)c(OC)c1`: -33.3% [30 µM] (active). For `Cc1cccc(C[C@H](NC(=O)Nc2ccc(Cl)cc2F)C(=O)N[C@@H]2C(=O)N3C[C@H](O)C[C@H]3C(=O)N3CCCC[C@H]3C(=O)N[C@@H](C)C(=O)N3C[C@H](C)C[C@H]3C(=O)O[C@H]2C)c1`, the growth was 6.77% (active). Turning to `COc1ccc(C(=O)Cn2cnc3c(Nc4cc(C(=O)Nc5ccc(N6CCN(CCO)CC6)cc5)ccc4C)ncnc32)cc1`, the growth was 83.6%. For the compound `CC(=O)O[C@]1(C(C)=O)CC[C@H]2[C@@H]3C=C(Cl)C4=CC(=O)CC[C@]4(C)[C@H]3CC[C@@]21C`, the growth was 104%. Next, `O=C1c2ccccc2C(=O)c2sc(Nc3ccc(Cl)cc3)nc21`: -10.8% (active); `Nc1n[nH]c2cccc(C#Cc3cccc(NC(=O)c4cc(F)cc(C(F)(F)F)c4)c3)c12`: 37.7%; `O=C(CCC(=O)c1nc2ncccc2[nH]1)NN1C(=O)CSC1c1ccc(Cl)cc1` (stereo not given): 99.6%. Next, `Oc1ccc(N=Nc2ccc(N=Nc3ccccc3)cc2)cc1`: 7.35% (active); `O=C(Nc1ccc(Cl)cc1)Oc1c(Cl)c(Cl)c(Cl)c(Cl)c1Cl`: 98.5%; `COC(=O)c1nc(-c2ccccc2)oc1S(=O)(=O)N1CCCC(C)C1` (stereo not given): 15%. For `CCNCCNc1cc(-c2cccc(C(F)(F)F)c2)c(C#N)c2nc3ccccc3n12`, the growth was -58.7% (active). As to `N#CC(Cc1cccc2ccccc12)c1cc2ccccc2[nH]1` (stereo not given), the growth was 96.4%. Next, `CCN(CC)c1ccc(/C=N/NC(=O)CSc2nc3ccccc3c(=O)n2Cc2ccc(S(N)(=O)=O)cc2)c(O)c1`: -19.7% (active).

Consider `CCOC(=O)CCCC(=O)OCC`, for which the growth was 102%. For the compound `Cc1ccc(C)c(NC(=O)c2sc3c(=O)[nH]cnc3c2C)c1`, the growth is 65.4%.

`CCOc1ccccc1/C=N\N=C(N/N=C/c1ccccc1OCC)N/N=C/c1ccccc1OCC`: the growth is 11.9%. `CC1(C)[C@@H](NOCCCN)CC[C@]2(C)[C@H]3C(=O)C=C4[C@@H]5C[C@](C)(C(=O)O)CC[C@]5(C)CC[C@@]4(C)[C@]3(C)CC[C@@H]12`: the growth was -31.3% [100 µM] (active).
